# Reference: paper PMC7862700, “An all-to-all approach to the identification of sequence-specific readers for epigenetic DNA modifications on cytosine”
# Columns and labels:
# Test in all cases: DAPPL (digital affinity profiling via proximity ligation, sequencing); 10 mM Tris-HCl pH 7.5, 50 mM NaCl, 1 mM DTT, 4% glycerol, room temperature, 30 min; GST-TFs on glutathione beads, 16-mer random dsDNA library, 0.1% formaldehyde crosslink after washing; high values mean tight binding
# Settings in all cases: protein: recombinant; tags: N-terminal GST; dsDNA, one strand shown
# FLI1 = target: T1, FLI1 (Homo sapiens, UniProt Q01543 1-452)
# T1 sequence: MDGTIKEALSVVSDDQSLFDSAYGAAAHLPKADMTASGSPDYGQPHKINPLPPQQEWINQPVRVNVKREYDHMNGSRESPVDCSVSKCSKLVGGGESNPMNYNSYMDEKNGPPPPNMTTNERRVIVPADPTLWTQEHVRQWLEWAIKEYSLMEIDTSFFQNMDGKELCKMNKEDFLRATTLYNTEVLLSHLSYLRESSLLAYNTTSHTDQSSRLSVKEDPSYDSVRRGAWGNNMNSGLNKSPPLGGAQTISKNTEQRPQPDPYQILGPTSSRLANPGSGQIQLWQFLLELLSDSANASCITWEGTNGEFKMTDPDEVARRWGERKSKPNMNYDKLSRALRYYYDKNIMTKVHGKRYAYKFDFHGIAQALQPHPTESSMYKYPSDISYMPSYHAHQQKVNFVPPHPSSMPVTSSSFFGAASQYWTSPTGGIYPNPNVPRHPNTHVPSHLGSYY
# Summary of the method: (§1)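 After expression in yeast as GST fusions, human transcription factors were bound to glutathione beads, DNA-barcoded and mixed with a tag-only sample. The pools were incubated with 200 nmole of a 16-mer random double-stranded DNA library in Tris/NaCl/DTT/glycerol buffer (30 min, room temperature), washed and crosslinked with 0.1% formaldehyde. Proximity ligation with BsaI/T4 ligase ran for 1 h at 37 °C, before PCR amplification and sequencing on an Illumina NextSeq500. Binding signal is a hexamer's read frequency for a factor divided by its frequency for the tag-only sample.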
# ELK1 = target: T2, ELK1 (Homo sapiens, UniProt P19419 1-428)
# T2 sequence: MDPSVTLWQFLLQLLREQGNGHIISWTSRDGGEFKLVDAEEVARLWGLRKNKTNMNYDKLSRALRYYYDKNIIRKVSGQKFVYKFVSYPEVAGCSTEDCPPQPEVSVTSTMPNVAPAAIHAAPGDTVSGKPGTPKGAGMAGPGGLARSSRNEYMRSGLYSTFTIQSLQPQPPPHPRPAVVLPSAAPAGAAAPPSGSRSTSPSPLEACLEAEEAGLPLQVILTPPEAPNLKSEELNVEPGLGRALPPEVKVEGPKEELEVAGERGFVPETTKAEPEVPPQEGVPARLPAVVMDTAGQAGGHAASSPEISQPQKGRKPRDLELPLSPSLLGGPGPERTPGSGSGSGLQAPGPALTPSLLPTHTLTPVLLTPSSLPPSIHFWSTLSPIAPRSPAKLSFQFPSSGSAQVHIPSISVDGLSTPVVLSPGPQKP
# Summary of the method: as §1
# GABPA = target: T3, GABPA (Homo sapiens, UniProt Q06546 1-454)
# T3 sequence: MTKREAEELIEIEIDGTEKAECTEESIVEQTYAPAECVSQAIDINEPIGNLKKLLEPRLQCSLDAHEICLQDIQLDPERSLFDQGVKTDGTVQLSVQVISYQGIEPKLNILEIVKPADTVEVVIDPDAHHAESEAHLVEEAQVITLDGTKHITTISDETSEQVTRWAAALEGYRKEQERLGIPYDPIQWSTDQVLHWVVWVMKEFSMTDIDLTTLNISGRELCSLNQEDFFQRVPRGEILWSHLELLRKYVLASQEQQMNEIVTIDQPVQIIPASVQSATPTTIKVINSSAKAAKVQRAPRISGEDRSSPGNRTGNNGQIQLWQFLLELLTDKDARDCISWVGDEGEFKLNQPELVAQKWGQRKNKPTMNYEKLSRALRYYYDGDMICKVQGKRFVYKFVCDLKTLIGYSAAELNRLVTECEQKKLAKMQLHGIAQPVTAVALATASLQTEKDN
# Summary of the method: as §1
# ERG = target: T4, ERG (Homo sapiens, UniProt P11308 1-479)
# T4 sequence: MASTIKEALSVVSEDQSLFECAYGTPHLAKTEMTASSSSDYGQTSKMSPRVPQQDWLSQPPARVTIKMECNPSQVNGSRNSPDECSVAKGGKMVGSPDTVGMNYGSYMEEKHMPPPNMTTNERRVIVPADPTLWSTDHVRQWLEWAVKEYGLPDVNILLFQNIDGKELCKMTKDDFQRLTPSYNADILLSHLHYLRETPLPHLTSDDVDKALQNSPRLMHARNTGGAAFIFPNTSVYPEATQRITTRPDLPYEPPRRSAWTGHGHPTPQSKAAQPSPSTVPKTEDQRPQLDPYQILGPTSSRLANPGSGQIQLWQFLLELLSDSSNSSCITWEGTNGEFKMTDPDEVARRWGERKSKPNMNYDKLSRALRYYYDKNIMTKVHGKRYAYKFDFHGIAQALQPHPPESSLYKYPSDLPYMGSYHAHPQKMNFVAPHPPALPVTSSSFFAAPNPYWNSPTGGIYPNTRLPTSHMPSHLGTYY
# Summary of the method: as §1
# ELF1 = ELF1 (Homo sapiens, UniProt P32519 1-619)
# Sequence of ELF1 (P32519 whole entry): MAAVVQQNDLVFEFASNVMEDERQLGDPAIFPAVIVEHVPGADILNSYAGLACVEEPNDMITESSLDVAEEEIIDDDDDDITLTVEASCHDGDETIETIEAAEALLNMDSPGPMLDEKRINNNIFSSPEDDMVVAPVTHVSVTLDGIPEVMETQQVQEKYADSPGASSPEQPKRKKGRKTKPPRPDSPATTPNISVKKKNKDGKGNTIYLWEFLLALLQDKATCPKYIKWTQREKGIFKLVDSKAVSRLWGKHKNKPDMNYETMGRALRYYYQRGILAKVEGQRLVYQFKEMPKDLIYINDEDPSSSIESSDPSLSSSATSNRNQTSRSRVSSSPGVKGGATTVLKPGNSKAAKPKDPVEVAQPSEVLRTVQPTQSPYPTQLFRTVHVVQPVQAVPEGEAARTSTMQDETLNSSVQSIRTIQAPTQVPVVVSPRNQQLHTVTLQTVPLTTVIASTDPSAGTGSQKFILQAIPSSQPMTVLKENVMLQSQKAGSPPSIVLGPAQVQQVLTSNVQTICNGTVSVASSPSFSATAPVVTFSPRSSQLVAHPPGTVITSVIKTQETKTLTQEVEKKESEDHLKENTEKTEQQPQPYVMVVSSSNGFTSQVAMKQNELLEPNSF
# Summary of the method: as §1
# EHF = target: T5, EHF (Homo sapiens, UniProt Q9NZC4 1-300)
# T5 sequence: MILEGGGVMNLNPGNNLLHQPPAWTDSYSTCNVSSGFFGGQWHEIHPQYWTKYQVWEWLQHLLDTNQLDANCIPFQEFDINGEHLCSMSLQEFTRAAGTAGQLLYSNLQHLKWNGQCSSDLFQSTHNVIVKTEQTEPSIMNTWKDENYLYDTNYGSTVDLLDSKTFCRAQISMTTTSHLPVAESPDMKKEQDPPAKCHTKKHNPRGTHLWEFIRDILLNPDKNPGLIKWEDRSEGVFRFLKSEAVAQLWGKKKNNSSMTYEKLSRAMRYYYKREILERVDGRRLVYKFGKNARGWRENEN
# Summary of the method: as §1
# SPI1 = SPI1 (Homo sapiens, UniProt P17947 1-270)
# Summary of the method: as §1
# SPIB = SPIB (Homo sapiens, UniProt Q01892 1-262)
# Sequence of SPIB (Q01892 whole entry): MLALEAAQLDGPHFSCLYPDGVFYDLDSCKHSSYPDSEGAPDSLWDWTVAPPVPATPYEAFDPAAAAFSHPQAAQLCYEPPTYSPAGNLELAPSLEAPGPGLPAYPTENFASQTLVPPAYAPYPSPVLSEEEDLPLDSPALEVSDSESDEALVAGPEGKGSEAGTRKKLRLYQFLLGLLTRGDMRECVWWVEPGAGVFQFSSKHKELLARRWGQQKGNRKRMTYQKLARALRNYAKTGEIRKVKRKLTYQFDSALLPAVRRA
# Summary of the method: as §1
# ELK3 = target: T6, ELK3 (Homo sapiens, UniProt P41970 1-407)
# T6 sequence: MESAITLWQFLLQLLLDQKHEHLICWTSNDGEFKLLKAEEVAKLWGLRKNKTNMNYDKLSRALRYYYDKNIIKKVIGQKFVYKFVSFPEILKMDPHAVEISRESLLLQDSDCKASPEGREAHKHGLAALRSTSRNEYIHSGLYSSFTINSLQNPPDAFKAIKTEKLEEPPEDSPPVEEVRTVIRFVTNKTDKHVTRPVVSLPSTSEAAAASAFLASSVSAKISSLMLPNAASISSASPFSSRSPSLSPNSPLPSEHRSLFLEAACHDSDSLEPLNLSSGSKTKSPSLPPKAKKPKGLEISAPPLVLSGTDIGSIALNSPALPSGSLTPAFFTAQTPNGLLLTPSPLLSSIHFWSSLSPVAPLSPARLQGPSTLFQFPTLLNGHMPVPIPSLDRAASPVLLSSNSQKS
# Summary of the method: as §1
# FEV = target: T7, FEV (Homo sapiens, UniProt Q99581 1-238)
# T7 sequence: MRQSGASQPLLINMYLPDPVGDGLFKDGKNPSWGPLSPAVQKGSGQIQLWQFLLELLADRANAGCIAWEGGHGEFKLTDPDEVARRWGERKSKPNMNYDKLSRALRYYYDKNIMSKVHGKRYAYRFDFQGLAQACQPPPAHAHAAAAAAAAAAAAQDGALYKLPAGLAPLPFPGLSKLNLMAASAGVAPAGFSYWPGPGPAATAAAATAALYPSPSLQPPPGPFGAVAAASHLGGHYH
# Summary of the method: as §1
# ETV5 = ETV5 (Homo sapiens, UniProt P41161 1-510)
# Sequence of ETV5 (P41161 whole entry): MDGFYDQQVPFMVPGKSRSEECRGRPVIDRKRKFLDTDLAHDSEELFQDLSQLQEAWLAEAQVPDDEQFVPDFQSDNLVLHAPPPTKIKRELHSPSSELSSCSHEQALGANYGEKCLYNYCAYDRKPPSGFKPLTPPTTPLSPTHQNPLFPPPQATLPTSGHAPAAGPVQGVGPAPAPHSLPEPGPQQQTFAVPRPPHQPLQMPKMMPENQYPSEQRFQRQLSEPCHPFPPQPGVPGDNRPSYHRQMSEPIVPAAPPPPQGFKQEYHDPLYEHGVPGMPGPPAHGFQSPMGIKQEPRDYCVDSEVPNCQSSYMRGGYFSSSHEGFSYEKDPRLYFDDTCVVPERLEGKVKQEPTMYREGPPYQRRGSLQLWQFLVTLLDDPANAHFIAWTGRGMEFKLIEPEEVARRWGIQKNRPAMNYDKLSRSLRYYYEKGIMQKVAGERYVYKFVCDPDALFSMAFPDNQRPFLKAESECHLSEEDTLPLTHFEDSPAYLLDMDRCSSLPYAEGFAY
# Summary of the method: as §1
# SPIC = target: T8, SPIC (Homo sapiens, UniProt Q8N5J4 1-248)
# T8 sequence: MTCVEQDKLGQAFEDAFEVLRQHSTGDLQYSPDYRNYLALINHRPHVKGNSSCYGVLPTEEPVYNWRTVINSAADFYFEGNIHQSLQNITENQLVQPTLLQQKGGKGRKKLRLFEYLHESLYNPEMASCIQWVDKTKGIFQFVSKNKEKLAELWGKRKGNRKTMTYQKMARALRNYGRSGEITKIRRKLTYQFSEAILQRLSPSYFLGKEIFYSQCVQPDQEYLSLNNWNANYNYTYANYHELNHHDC
# Summary of the method: as §1
# ELF4 = ELF4 (Homo sapiens, UniProt Q99607 1-663)
# Sequence of ELF4 (Q99607 whole entry): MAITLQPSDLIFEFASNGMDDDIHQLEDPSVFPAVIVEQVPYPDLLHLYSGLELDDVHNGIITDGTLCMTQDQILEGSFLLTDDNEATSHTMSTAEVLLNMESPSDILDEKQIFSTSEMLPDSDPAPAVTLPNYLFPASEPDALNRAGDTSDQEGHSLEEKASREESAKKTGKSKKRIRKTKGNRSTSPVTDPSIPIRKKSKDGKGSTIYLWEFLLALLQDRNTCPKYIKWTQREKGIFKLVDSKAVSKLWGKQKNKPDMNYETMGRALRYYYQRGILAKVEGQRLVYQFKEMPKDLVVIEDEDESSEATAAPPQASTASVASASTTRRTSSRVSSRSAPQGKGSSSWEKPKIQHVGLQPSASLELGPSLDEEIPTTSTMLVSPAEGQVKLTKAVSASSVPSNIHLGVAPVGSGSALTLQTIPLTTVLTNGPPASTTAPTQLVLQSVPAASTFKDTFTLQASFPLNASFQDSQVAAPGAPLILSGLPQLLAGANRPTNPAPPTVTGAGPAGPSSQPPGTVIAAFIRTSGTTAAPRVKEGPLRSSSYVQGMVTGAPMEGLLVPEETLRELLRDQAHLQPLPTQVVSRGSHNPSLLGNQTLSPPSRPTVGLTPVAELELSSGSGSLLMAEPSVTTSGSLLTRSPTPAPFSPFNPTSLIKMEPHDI
# Summary of the method: as §1
# ELK4 = target: T9, ELK4 (Homo sapiens, UniProt P28324-2 1-405)
# T9 sequence: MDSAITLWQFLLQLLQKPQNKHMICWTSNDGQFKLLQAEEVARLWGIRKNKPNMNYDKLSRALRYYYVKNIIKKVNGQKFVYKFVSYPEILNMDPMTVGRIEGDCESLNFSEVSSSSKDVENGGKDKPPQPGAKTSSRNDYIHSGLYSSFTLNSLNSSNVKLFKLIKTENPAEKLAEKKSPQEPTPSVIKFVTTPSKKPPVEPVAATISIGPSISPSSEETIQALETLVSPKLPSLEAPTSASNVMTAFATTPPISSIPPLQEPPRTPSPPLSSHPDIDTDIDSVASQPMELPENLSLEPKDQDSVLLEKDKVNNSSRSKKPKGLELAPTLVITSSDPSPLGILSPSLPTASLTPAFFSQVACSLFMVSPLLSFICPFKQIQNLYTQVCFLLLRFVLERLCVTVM
# Summary of the method: as §1
# ETV2 = target: T10, ETV2 (Homo sapiens, UniProt O00321 1-342)
# T10 sequence: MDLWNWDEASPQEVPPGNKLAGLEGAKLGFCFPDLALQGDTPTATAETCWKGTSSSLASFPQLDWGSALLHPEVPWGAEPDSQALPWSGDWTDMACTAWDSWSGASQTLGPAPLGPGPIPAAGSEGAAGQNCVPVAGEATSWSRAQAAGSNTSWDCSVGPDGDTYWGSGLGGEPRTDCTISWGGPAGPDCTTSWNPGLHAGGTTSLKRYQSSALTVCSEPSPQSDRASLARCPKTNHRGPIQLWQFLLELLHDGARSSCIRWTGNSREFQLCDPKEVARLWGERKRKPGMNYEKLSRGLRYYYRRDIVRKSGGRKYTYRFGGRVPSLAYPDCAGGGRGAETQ
# Summary of the method: as §1
# ELF3 = target: T11, ELF3 (Homo sapiens, UniProt P78545 1-371)
# T11 sequence: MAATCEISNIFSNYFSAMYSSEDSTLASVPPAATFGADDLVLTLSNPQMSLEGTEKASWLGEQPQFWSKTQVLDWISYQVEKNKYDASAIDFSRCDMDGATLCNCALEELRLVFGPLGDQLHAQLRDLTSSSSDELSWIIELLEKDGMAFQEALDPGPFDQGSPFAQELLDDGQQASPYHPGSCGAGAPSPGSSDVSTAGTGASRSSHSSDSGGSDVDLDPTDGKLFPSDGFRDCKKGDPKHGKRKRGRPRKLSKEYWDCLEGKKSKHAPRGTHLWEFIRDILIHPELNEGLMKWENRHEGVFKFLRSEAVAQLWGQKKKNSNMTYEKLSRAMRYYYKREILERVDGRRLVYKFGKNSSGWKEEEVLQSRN
# Summary of the method: as §1
# ETV1 = ETV1 (Homo sapiens, UniProt P50549 1-477)
# Sequence of ETV1 (P50549 whole entry): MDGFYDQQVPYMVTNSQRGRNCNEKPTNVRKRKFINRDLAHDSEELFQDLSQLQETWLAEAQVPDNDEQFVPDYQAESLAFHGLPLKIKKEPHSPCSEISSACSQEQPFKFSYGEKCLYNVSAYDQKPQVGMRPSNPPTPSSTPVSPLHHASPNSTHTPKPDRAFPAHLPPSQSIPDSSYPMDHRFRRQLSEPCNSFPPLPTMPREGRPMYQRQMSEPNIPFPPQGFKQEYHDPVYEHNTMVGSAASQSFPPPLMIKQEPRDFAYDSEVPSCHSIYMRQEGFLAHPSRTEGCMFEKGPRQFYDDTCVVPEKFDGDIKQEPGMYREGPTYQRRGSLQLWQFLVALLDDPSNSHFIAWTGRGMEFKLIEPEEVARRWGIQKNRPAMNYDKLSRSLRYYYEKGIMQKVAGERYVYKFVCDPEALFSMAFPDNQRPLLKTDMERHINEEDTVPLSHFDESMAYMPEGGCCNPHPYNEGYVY
# Summary of the method: as §1
Sequence,binding signal (FLI1),binding signal (ELK1),binding signal (GABPA),binding signal (ERG),binding signal (ELF1),binding signal (EHF),binding signal (SPI1),binding signal (SPIB),binding signal (ELK3),binding signal (FEV),binding signal (ETV5),binding signal (SPIC),binding signal (ELF4),binding signal (ELK4),binding signal (ETV2),binding signal (ELF3),binding signal (ETV1)
AGTGGC,"1.31 fold enrichment (6-mer frequency, TF over GST control)","1.19 fold enrichment (6-mer frequency, TF over GST control)","1.2 fold enrichment (6-mer frequency, TF over GST control)","1.28 fold enrichment (6-mer frequency, TF over GST control)","1.23 fold enrichment (6-mer frequency, TF over GST control)","1.4 fold enrichment (6-mer frequency, TF over GST control)","1.75 fold enrichment (6-mer frequency, TF over GST control)","1.3 fold enrichment (6-mer frequency, TF over GST control)","1.31 fold enrichment (6-mer frequency, TF over GST control)","1.43 fold enrichment (6-mer frequency, TF over GST control)","1.24 fold enrichment (6-mer frequency, TF over GST control)","1.16 fold enrichment (6-mer frequency, TF over GST control)","1.19 fold enrichment (6-mer frequency, TF over GST control)","1.24 fold enrichment (6-mer frequency, TF over GST control)","1.18 fold enrichment (6-mer frequency, TF over GST control)","1.36 fold enrichment (6-mer frequency, TF over GST control)","1.16 fold enrichment (6-mer frequency, TF over GST control)"
CACATC,"1.39 fold enrichment (6-mer frequency, TF over GST control)","1.45 fold enrichment (6-mer frequency, TF over GST control)","1.33 fold enrichment (6-mer frequency, TF over GST control)","1.64 fold enrichment (6-mer frequency, TF over GST control)","1.4 fold enrichment (6-mer frequency, TF over GST control)","1.5 fold enrichment (6-mer frequency, TF over GST control)","1.37 fold enrichment (6-mer frequency, TF over GST control)","1.46 fold enrichment (6-mer frequency, TF over GST control)","1.61 fold enrichment (6-mer frequency, TF over GST control)","1.71 fold enrichment (6-mer frequency, TF over GST control)","1.5 fold enrichment (6-mer frequency, TF over GST control)","1.31 fold enrichment (6-mer frequency, TF over GST control)","1.36 fold enrichment (6-mer frequency, TF over GST control)","1.45 fold enrichment (6-mer frequency, TF over GST control)","1.44 fold enrichment (6-mer frequency, TF over GST control)","1.34 fold enrichment (6-mer frequency, TF over GST control)","1.38 fold enrichment (6-mer frequency, TF over GST control)"
